Source: PubChem BioAssay
NR2F2 inh = inhibitors of human COUP-TFII (NR2F2). 370,000 compounds, 0.7% hits. HEK293T NGFI-A luciferase reporter, luminescence. inhibition, % at 8.6 µM. P24468;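 active means inhibition above a per-plate cutoff, mean inhibition of test wells between control levels plus 3 SD, cut at about 38% in these data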;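 further: cells cotransfected with COUP-TFII expression vector driving the NGFI-A reporter; 0% = median of COUP-TF2 test wells and 100% = reporter-only cells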
GalR3 antag = antagonists of human GalR3 | O60755 | HEK293 GalR3-CNG cAMP membrane potential fluorescence; galR3 body fused to GalR1 C-terminus | inhibition, % at 3 µM | 360,000 compounds, 0.44% hits | AID 651719;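 active means inhibition above the screen-wide average plus 3 SD, cut at about 13% in these data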;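 further: forskolin and galanin both at EC90 stimulate the cells; cAMP rise reported by CNG channel membrane potential dye signal; 0% = forskolin plus galanin with DMSO and 100% = forskolin alone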
Target sequence (O60755 1-299 limits assumed): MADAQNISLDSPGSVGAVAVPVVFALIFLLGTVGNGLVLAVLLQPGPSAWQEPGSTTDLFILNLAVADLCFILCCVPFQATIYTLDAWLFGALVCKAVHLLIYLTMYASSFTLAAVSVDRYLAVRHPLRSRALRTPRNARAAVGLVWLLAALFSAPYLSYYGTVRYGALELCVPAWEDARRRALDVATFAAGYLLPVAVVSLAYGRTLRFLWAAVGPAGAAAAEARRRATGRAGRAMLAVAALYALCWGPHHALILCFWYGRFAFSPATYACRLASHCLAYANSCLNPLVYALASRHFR
SRC1 inh = inhibitors of human steroid receptor coactivator 1 (SRC1); HEK293 GAL4-SRC1 luciferase reporter, luminescence; 360,000 compounds, 0.12% hits; inhibition, % at 3.6 µM;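 active means inhibition above the campaign mean plus 3 SD, with each screening campaign given its own cutoff, cut at about 60% in these data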;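 further: 0% = DMSO treated cells and 100% = gossypol at 36 µM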
NR5A2 inv ag = NR5A2 inverse agonism in reporter assay | inhibition, % at 3.6 µM | 360,000 compounds, 0.13% hits | HEK293T StAR-luciferase reporter, LRH-1 transfected, 24 h;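 active means inhibition above the mean inhibition of all tested compounds plus 3 SD, cut at about 73% in these data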;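 further: 0% = DMSO wells and 100% = reporter-only cells lacking LRH-1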
SRC3 inh = inhibits human SRC3 coactivator. Q9Y6Q9. HEK293 GAL4-SRC3 luciferase reporter, luminescence. inhibition, % at 3.6 µM. 360,000 compounds, 0.17% hits. AID 588352;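 active means inhibition above a per-campaign cutoff, the mean of all compounds plus 3 SD, cut at about 60% in these data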;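 further: 0% = DMSO-treated cells and 100% = gossypol-treated cells at 36 µM; higher means less SRC3-driven luciferase light from the GAL4 reporter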
SRC2 inh = inhibits human steroid receptor coactivator 2; Q15596; 370,000 compounds, 0.17% hits; inhibition, % at 9 µM; HEK293 GAL4-SRC2 luciferase reporter, luminescence;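 active means inhibition above the mean inhibition of all tested compounds plus 3 SD, set per campaign, cut at about 52% in these data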;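 further: 0% = DMSO treated cells and 100% = cells given Gossypol at 36 µM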
Gal4-VP16 ctr = VP16 inhibition counter-screen for COUP-TFII; shares compounds with NR2F2 inh; HEK293 Gal4-VP16 luciferase reporter, luminescence; inhibition, % at 8.5 µM; 2,500 compounds, 25% hits; AID 687007; in the data active means inhibition above about 13%
NR2F2 inh conf = confirmation of human COUP-TFII (NR2F2) inhibitors; shares compounds with NR2F2 inh; HEK293 NGFI-A luciferase reporter, luminescence; inhibition, % at 8.5 µM; 2,500 compounds, 45% hits; AID 687008;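 active means mean inhibition over three repeats above a set limit taken from the earlier primary screen, cut at about 38% in these data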;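 further: 100% = cells given the luciferase reporter alone without the COUP-TF2 vector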
* = called active by the depositor; x = no result given. This is a sample that favours compounds with a hit; in the whole collection about 1.1% have one here.

SMILES	NR2F2 inh	GalR3 antag	SRC1 inh	NR5A2 inv ag	SRC3 inh	SRC2 inh	Gal4-VP16 ctr	NR2F2 inh conf
O=C(c1ccc2c(=O)n(Cc3ccc(Cl)cc3)c(=S)[nH]c2c1)N1CCOCC1	39*	-10	6	15	17	31	7	19
COc1ccc(NC(=O)c2ccc(Cl)c(S(=O)(=O)N3CC(C)OC(C)C3)c2)cn1 (stereo unspecified)	8	-8	22	2	28	22	x	x
COC(=O)CSc1nnc(-c2ccc(NS(=O)(=O)c3ccc(Cl)s3)cc2)o1	4	x	x	x	x	-1	x	x
O=C(N/N=C/c1ccc([N+](=O)[O-])s1)c1ccccc1	38*	-8	9	25	27	46	31*	29
CC1=CC2C(C(O)CC3(C)C2CC(C)C32OCOC23COCO3)C2(C)C/C(=C\O)C(=O)C=C12 (stereo unspecified)	52*	-7	-20	-11	-21	-48	21*	42*
CC1Cc2cc(-c3csc(NC(=O)Cc4ccccc4)n3)ccc2N1S(C)(=O)=O (stereo unspecified)	75*	-9	15	37	46	15	-11	49*
O=C(Nc1ccccc1)C1CCCN(S(=O)(=O)c2ccc(-n3cnnn3)cc2)C1 (stereo unspecified)	9	5	-36	-9	3	-17	x	x
O=c1cc(-c2ccc(O)cc2)oc2c1ccc1ccccc12	5	-9	4	-14	12	-24	x	x
COCCCN1C(=O)[C@H](CC(=O)NCc2cccc3ccccc23)[C@]2(C(=O)OC)CCCCC=C12	3	x	x	x	x	11	x	x
COc1cc(C2NC(=O)NC(C)=C2C(=O)OCc2ccccc2)ccc1O (stereo unspecified)	-14	-2	-7	-10	6	7	x	x
O=C(Nc1c(F)cccc1F)c1cnc(N2CCN(c3ccccn3)CC2)c2ccccc12	29	-1	15	46	32	1	x	x
COc1ccc(NC(=O)CSc2nnc(-c3cccs3)o2)cc1Cl	-8	x	x	x	x	-15	x	x
CCCN(c1ccc(OCC)cc1)c1ncnc2nc[nH]c12	2	-2	23	1	24	25	x	x
CC(=O)c1ccc(NC(=O)CSc2nnc(-c3ccco3)c(-c3ccco3)n2)cc1	3	-9	-1	6	-9	-14	x	x
CCN(CC)S(=O)(=O)c1ccc(/C=C/C(=O)Nc2cccc(F)c2)cc1	38*	-5	-17	-8	-13	11	-69	4
CC(=O)Nc1ccc(Nc2nc(-c3cc4ccccc4oc3=O)cs2)cc1	40*	-4	-25	-55	-62	-8	-135	-68
c1ccc(C[n+]2cccc3c4ccccc4ccc32)cc1	53*	-3	19	61	33	19	3	45*
Nc1ncnc2c1ncn2[C@@H]1O[C@H](C(=O)N[C@@H](CCc2ccccc2)C(=O)N2CCN(CC(=O)N3CCCC3)CC2)[C@@H](O)[C@H]1O	-16	-8	x	x	x	1	x	x
C[C@H]1O[C@@H](O[C@H]2[C@@H](O)C[C@H](O[C@H]3[C@@H](O)C[C@H](O[C@H]4CC[C@@]5(C)[C@H](CC[C@@H]6[C@@H]5C[C@@H](O)[C@]5(C)[C@@H](C7=CC(=O)OC7)CC[C@]65O)C4)O[C@@H]3C)O[C@@H]2C)C[C@H](O)[C@@H]1O	80*	23*	87*	102*	91*	61*	48*	77*
COc1ccc(C=Nn2c(-c3ccc(F)cc3)n[nH]c2=S)cc1OCc1ccccc1	0	x	x	x	x	1	x	x
CC[n+]1ccccc1/C=C1\Sc2ccc(C)cc2N1C	61*	-12	39	51	39	3	9	59*
CC(COc1cccc(C#N)c1)CN1CCC(C(O)(c2ccccc2)c2ccccc2)CC1 (stereo unspecified)	0	x	x	x	x	25	x	x
S=C(NN=C(c1ccccc1)c1ccccn1)N(Cc1ccccn1)Cc1ccccn1	54*	-6	66*	70	71*	23	3	45*
Cc1cc(C)nc(SCc2nnc(SCC(N)=O)n2Cc2ccco2)n1	39*	-1	-3	-3	19	-13	11	11
COc1cc(NC(=O)c2cccs2)c(C(=O)OCC(=O)c2cc(C)n(-c3ccccc3)c2C)cc1OC	65*	2	11	2	27	57*	18*	37
SMILES	NR2F2 inh	GalR3 antag	SRC1 inh	NR5A2 inv ag	SRC3 inh	SRC2 inh	Gal4-VP16 ctr	NR2F2 inh conf
COc1ccc(Cl)c(-c2cc(C(=O)Nc3ccc(C)c(NS(C)(=O)=O)c3)[nH]n2)c1	25	-7	-7	21	-2	19	x	x
COc1cccc2c1C(=O)c1c(O)c3c(c(O)c1C2=O)C[C@@](O)(C(C)=O)C[C@@H]3O[C@H]1C[C@H](N)[C@H](O)[C@H](C)O1	54*	x	6	99*	82*	27	28*	44*
CC1CCN(C(=O)c2cccc(S(=O)(=O)N3CCN(c4ccccc4)CC3)c2)CC1	9	-1	-5	13	1	-12	x	x
CCN1C(=O)Cc2cc(S(=O)(=O)N3CCOCC3)ccc21	-10	-4	-7	-2	-5	6	x	x
CC1(C)CC(N2CCCC2)=CC(=[N+]2CCCC2)C1	47*	0	34	49	-1	26	4	27
O=[N+]([O-])c1nn(-c2ccc3c(c2)OCCO3)n(O)c1=Nc1ccc(Cl)cc1	31	-8	37	20	48	52	x	x
Cc1ccc2oc(/N=C(\N)NC(=O)C(C)(C)C)nc2c1	93*	4	83*	83*	86*	81*	88*	105*
Cc1cc(C)nc(OC(C(=O)O)C(OCCc2ccccc2)(c2ccc(F)cc2)c2ccc(F)cc2)n1 (stereo unspecified)	14	-4	13	7	-14	-11	x	x
CC1CCN(C2=NC(=O)/C(=C/c3ccccc3F)S2)CC1	63*	-14	28	29	44	54*	-117	-46
C=CS(=O)(=O)N(Cc1ccc(F)cc1)C(=C)C(=O)OC	68*	x	x	x	x	34	17*	17
O=C(NCc1cccnc1)C1CCN(C(=O)c2ccc(Cl)cc2Cl)CC1	12	-6	-4	9	5	-35	x	x
CCOC(=O)/C(=C/C=C1\Sc2cc(C)c(C)cc2N1CC)C(C)=O	21	-1	3	-4	12	23	x	x
O=C(OCCN1C(=O)c2ccccc2C1=O)c1cc(S(=O)(=O)N2CCOCC2)ccc1Cl	5	6	3	-3	4	-23	x	x
O=S(=O)(c1ccc(CN2CCOCCOCCN(Cc3ccc(S(=O)(=O)C(F)(F)F)cc3)CCOCC2)cc1)C(F)(F)F	62*	x	x	x	x	x	7	19
CC(C)NC(=O)C1(C)CCCCN1Cc1ccc(OCc2ccccc2)cc1 (stereo unspecified)	41*	-7	0	29	13	18	-17	14
COC(=O)C1CN(C2CCCC2)CCS(=O)(=O)N1Cc1cn(Cc2ccc(Cl)cc2)nn1 (stereo unspecified)	8	x	x	x	x	-7	x	x
